Results published in PubChem BioAssay AID504834 (National Center for Advancing Translational Sciences (NCATS), 2011).
Out of some 320,000 compounds screened, about 22,000 (6.9%) were called active. About 27% were inconclusive and are not listed. The entries come from a sample that favours actives as a whole. Values without a mark were called inactive. The call rests on the fitted dose curve; in most records, active means well fitted inhibition curve with a large enough effect; inconclusive means small, poorly fitted or top-dose-only effect, or another doubt; inactive means no such curve, though single readings can be large or run the other way.
On the % scale 0 is the no-effect control and ±100 the full control effect; potency means the concentration at half of the fitted maximal effect.

Test: Primary qHTS for delayed death inhibitors of the malarial parasite plastid, 96 hour incubation
Settings: P. falciparum luciferase reporter growth; series mostly up to 28.7 µM; activity change, negative = inhibition: at the top concentration
Method in brief: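 Two-generation exposure (96 h) targets delayed-death phenotype. Reporter parasites carrying integrated firefly luciferase, in red cells at 2% hematocrit and 0.05% parasitemia final, kept at 37 C, 5% CO2; luminescence loss indicates inhibition.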
In the case of `Oc1cccc(C2c3[nH]c4ccccc4c3CCN2Cc2cnn(-c3ccccc3)c2)c1` (centres undefined), the “activity change, negative = inhibition” value is reported as 2.75%. With `COc1ccc(NC(=O)COC(=O)c2n[nH]c3ccccc23)c(OC)c1` the “activity change, negative = inhibition” value was 11.9%. For `CC(=O)Nc1ccc(S(=O)(=O)N2CCC(C(=O)N[C@@H](Cc3ccccc3)C(=O)O)CC2)cc1`, the “activity change, negative = inhibition” value was 16.2%. In the case of `Cc1cc(=O)oc2c1ccc1ccccc12`, the “activity change, negative = inhibition” value is reported as 5.33%. For `Cc1cccc(C)c1NC(=O)NC1=CCCN1C`, the “activity change, negative = inhibition” value was -17.3%. In the case of `CCC(C(=O)NCCC(C)C)N(Cc1ccccc1Cl)C(=O)c1snc(C(N)=O)c1N` (centres undefined), the “activity change, negative = inhibition” value is reported as -16.7%. In the case of `Cn1c2ccccc2c2cc(/C=C(\NC(=O)c3ccccc3)C(=O)NCC(=O)O)ccc21`, the “activity change, negative = inhibition” value is reported as -24.1%. Molecule `Cc1nc2c(c(=O)n1Cc1ccco1)c1nc3ccccc3nc1n2Cc1ccccc1` has an activity change, negative = inhibition of 27.6% [at 5.75 µM]. For `COc1ccc(OCC(=O)NNC(=O)c2ccc(-c3ccccc3)cc2)cc1`, the “activity change, negative = inhibition” value was -17.4%. For `Cc1onc(NC(=O)c2ccc([N+](=O)[O-])o2)c1Br`, the Potency was 5.86 µM (active). With `CC(C)[C@H](NC(=O)N1CCn2c1nc1ccccc12)C(=O)NCc1ccc2c(c1)OCO2` the “activity change, negative = inhibition” value was 1.93%. With `Cc1ccc([N+](=O)[O-])cc1S(=O)(=O)N1CCCN(C)CC1` the “activity change, negative = inhibition” value was 13%. For `O=C(NCc1ccc2c(c1)OCO2)c1ccc(Cl)s1`, the “activity change, negative = inhibition” value was 20.2%. With `Cc1csc2nc(COC(=O)c3cccc(N(C)C)c3)cc(=O)n12` the “activity change, negative = inhibition” value was 175%. In the case of `CN(CCNC(=O)c1cc2c(-c3ccccc3F)nn(C)c2s1)C1CCCCC1`, the “activity change, negative = inhibition” value is reported as 3.44%. For `Cc1ccc(F)cc1NC(=O)c1ccc2c(c1)OCO2`, the “activity change, negative = inhibition” value was 42.7%. In the case of `Cc1nn(Cc2ccc(Cl)cc2)c(Cl)c1/C=N/NC(=O)CNc1ccccc1F`, the Potency is reported as 9.28 µM (active). With `Cc1cc(C(=O)COC(=O)c2cccs2)c(C)n1-c1c(C)n(C)n(-c2ccccc2)c1=O` the “activity change, negative = inhibition” value was 17.1%. For `COc1ccc(/C(C)=N\NC(=O)c2ccc(-c3ccccc3)cc2)c(F)c1`, the Potency was 10.4 µM (active). In the case of `CCCOc1ccc(N/C=C/C(=O)C(C)(C)C)cc1`, the “activity change, negative = inhibition” value is reported as -2.54%. For `COc1ccc(Cl)cc1NC(=O)NCC1CCN(Cc2ccccc2F)CC1`, the “activity change, negative = inhibition” value was 12.4%. For `COc1ccc(OC)c(-c2csc(NC(=O)COC(=O)C3CC3)n2)c1`, the “activity change, negative = inhibition” value was 13.8%. For `Cc1nnc(Nc2ccccc2F)s1`, the “activity change, negative = inhibition” value was 3.63%. With `Nc1ccc(Nc2ccccc2)cc1` the Potency was 9.28 µM (active). For `O=C(CN1CCCCCC1)Nc1ccc(Cl)cc1F`, the “activity change, negative = inhibition” value was 39.2%. For `O=C(/C=C/Nc1ccccc1OC(F)(F)F)C(F)(F)F`, the “activity change, negative = inhibition” value was 35.6%. For `O=S(=O)(NCCc1ccc(Cl)cc1)c1cccs1`, the “activity change, negative = inhibition” value was 30.8%. For `CCCc1cc(=O)oc2c(C)c(OCC(=O)NCc3ccccn3)ccc12`, the “activity change, negative = inhibition” value was 14%. For `O=C(NCCc1c[nH]c2ccccc12)c1cccc(Br)c1`, the “activity change, negative = inhibition” value was 38.4%. In the case of `Cn1c(=O)c2c(ncn2CC(COCc2ccccc2Cl)OCc2ccccc2Cl)n(C)c1=O` (centres undefined), the Potency is reported as 9.28 µM (active). In the case of `Nc1nc(SCC(=O)NCCN2CCOCC2)nc2sc3c(c12)CCC3`, the Potency is reported as 13.1 µM (active). For `COc1cccc(NC(=O)Cn2c3ccccc3c3nc4n(c(=O)c32)CCS4)c1`, the “activity change, negative = inhibition” value was 29.2%. For `CSc1ccc(Cl)c(C(=O)OCC(=O)N2CCNC2=O)c1`, the “activity change, negative = inhibition” value was -21.6%. For `CC(=O)Nc1cccc(C(=O)Nc2nc(C)cs2)c1`, the “activity change, negative = inhibition” value was 56.8%. In the case of `C=CCc1cccc(/C=N/NC(=O)COc2ccc(-n3cnnn3)cc2)c1O`, the “activity change, negative = inhibition” value is reported as -7.84%. In the case of `Cc1ccc2c(c1)N(C(=O)CCC(=O)NCc1cccnc1)CCO2`, the “activity change, negative = inhibition” value is reported as 5.48%. With `CSc1nnc2ccc(-c3ccc(C)cc3)nn12` the “activity change, negative = inhibition” value was 16.1%. With `CC(C)=N/N=C1/NC(=O)C(Cc2ccccc2)S1` (centres undefined) the “activity change, negative = inhibition” value was 252%. With `COC(=O)c1ccc(C23CC4(C2)[C@H](CN(Cc2cccnc2)[C@@H]4c2ccccc2)C3c2ccc(Cl)nc2)cc1` (some centres undefined) the Potency was 2.33 µM (active). In the case of `CC(=O)c1nc2ccccc2n1Cc1ccccc1`, the “activity change, negative = inhibition” value is reported as 10.7%. In the case of `COc1ccc(CCNC(=O)C(=O)NCC2OCCN2S(=O)(=O)c2ccc(F)cc2)cc1OC` (centres undefined), the “activity change, negative = inhibition” value is reported as -24.7%. In the case of `CC(=O)c1sc(NC(=O)c2ccc(C)cc2)nc1C`, the “activity change, negative = inhibition” value is reported as 102%. In the case of `CCOC(=O)c1ccc(NC(=O)c2nc[nH]c2C(=O)N[C@@H](CCCCNC(=O)OC(C)(C)C)C(=O)OC(C)(C)C)cc1`, the Potency is reported as 5.86 µM (active). In the case of `COC(=O)c1ccc2c(=O)n(CCN3CCOCC3)c(SCC(=O)Nc3cccc(OC)c3)nc2c1`, the Potency is reported as 13.1 µM (active). In the case of `COC(=O)[C@@H]1CCCN1C(=O)c1cc(COc2cccc3cccnc23)on1`, the “activity change, negative = inhibition” value is reported as -7.96%. In the case of `Cc1c(C(=O)Nc2cccc(Cl)c2)cn2c(nc3ccccc32)c1C#N`, the Potency is reported as 2.94 µM (active). With `O=C(O[C@H]1[C@H](Cc2ccccc2)NS(=O)(=O)[C@H]2C[C@@H]3C=C[C@]12O3)c1ccc([N+](=O)[O-])cc1` the “activity change, negative = inhibition” value was -23.9%. For `Cc1cccc(N2CC(C)Cn3c2nc2c3c(=O)n(CC(=O)OCc3ccccc3)c(=O)n2C)c1` (centres undefined), the Potency was 11.7 µM (active). In the case of `CCc1ccc(C(=O)COC(=O)c2ccco2)cc1`, the “activity change, negative = inhibition” value is reported as -16.8%. With `COc1ccc(CC(=O)NCC(=O)N/N=C/c2cc(Br)ccc2OC)cc1` the “activity change, negative = inhibition” value was -8.14%. For `O=C(OC(C(=O)NC1CCCC1)c1ccc(F)cc1)c1ccno1` (centres undefined), the “activity change, negative = inhibition” value was 13.4%. With `C[C@H](OC(=O)n1ccnc1)[C@@H]1O[C@@]2(C)CCC[C@@H]1O2` the “activity change, negative = inhibition” value was 12.9%. In the case of `N#CCC(=O)Nc1ccc(C(=O)OCC(=O)Nc2sc3c(c2C#N)CCCC3)cc1`, the “activity change, negative = inhibition” value is reported as 61.4%. With `CCc1noc(C)c1C(=O)NNC(=O)c1ccc(F)cc1` the “activity change, negative = inhibition” value was 12.7%. With `O=C(Cn1c(-c2cscn2)nc2ccccc21)Nc1ccc(Cl)cc1` the “activity change, negative = inhibition” value was 28.7%. With `C=CCC(NC(=O)Cc1ccccc1)C(=O)NCCC` (centres undefined) the “activity change, negative = inhibition” value was -3.59%. For `O=C(O)C1CCCN1C1=NS(=O)(=O)c2ccccc21` (centres undefined), the “activity change, negative = inhibition” value was 31.3%. For `COc1ccc(C(=O)NNC(=S)NC(=O)c2ccccc2)cc1`, the Potency was 6.57 µM (active). With `COc1ccccc1C(=O)COC(=O)CSCC(=O)Nc1cc(C)on1` the “activity change, negative = inhibition” value was 11.2%. For `Cc1ccc(NC(=O)Nc2cc(-c3ccccc3)nn2C)cc1Cl`, the “activity change, negative = inhibition” value was 22.7%. For `O=C(C1CCCN(S(=O)(=O)c2ccc([N+](=O)[O-])cc2)C1)N1CCCCC1` (centres undefined), the “activity change, negative = inhibition” value was 83%. In the case of `COc1ccccc1C(=O)OCC(=O)NCCNC(=O)COC(=O)c1ccccc1OC`, the “activity change, negative = inhibition” value is reported as -10.1%. In the case of `Cc1cc(-n2nc(C)cc2C)n2ncc(-c3ccccc3)c2n1`, the “activity change, negative = inhibition” value is reported as 0%. With `Cc1ccc(S(=O)(=O)N(C)CC(=O)OCC(=O)N2CC(=O)Nc3ccccc32)cc1` the “activity change, negative = inhibition” value was 17.3%.
